Where “and” joins values, the source holds several entries; their conditions need not be identical. Equal entries are not always repeated. Results filed as inconclusive are left out. Entries that show only a call come without a potency. Where a structure was tested more than once in an assay, its records may differ in their call. Calls of active or inactive are those of the source. Unless noted, calls follow the shape of the dose curve; as a rule, active = well fitted curve in the direction sought with a large enough effect; inconclusive = small, poorly fitted or top-dose-only effect, or another doubt; inactive = no such curve, though single readings can be large; an effect the other way counts as inactive or inconclusive.

Test [1] concerns the target Guanine nucleotide-binding protein G(i) subunit alpha-1 (Homo sapiens) (UniProt P63096). Briefly: qHTS Assay for Inhibitors of RGS12 GoLoco Motif Activity (Green Fluorophore) (AID 879).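 Also: negative values mean loss of peptide binding seen as reduced polarization.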 The procedure, abridged: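 A drop in FITC polarization marked displacement of the FITC-tagged RGS12 GoLoco peptide (10 nM) from Gαi1 (50 nM). Compounds were incubated 10 min at room temperature in Tris pH 7.5 buffer containing 150 mM NaCl, 0.1 mM GDP and 0.05% NP40; unlabeled peptide titration served as control.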
(In general: Quantitative high-throughput screening tests each substance at several concentrations.)

Test [2] has as its target Cytochrome P450 2D6 (Homo sapiens) (UniProt P10635). The test is described as follows: qHTS Assay for Inhibitors and Substrates of Cytochrome P450 2D6 (AID 891). Also: nearly all actives have a fitted effect of over 60% in size. Also: potency is read from the fitted curve at half-maximal effect. The procedure, abridged: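 Luminescent read-out of luciferin formed by 5 nM human CYP2D6 demethylating 30 uM Luciferin-ME EGE (Km level) over 60 min at room temperature after NADPH regeneration addition. Data normalized to full inhibition by 1.43 uM quinidine.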

Test [3] has as its target Cytochrome P450 2C19 (Homo sapiens) (UniProt P33261). The test is described as follows: qHTS Assay for Inhibitors and Substrates of Cytochrome P450 2C19 (AID 899). Also: nearly all actives have a fitted effect of over 60% in size. Also: potency is read from the fitted curve at half-maximal effect. The procedure, abridged: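 Luminescence readout of luciferin formed from 10uM Luciferin-H EGE (KM level) by 5 nM CYP2C19 in 50mM KPO4. 60 min NADPH-driven reaction at 37C after 10 min compound preincubation; data scaled to 57uM ketoconazole inhibition.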

The nature of test [4]: qHTS Assay for Identification of Small Molecule Antagonists for NFkB Signaling Pathway (AID 895; active = well fitted inhibition curve with a large enough effect in the signal ratio, with a control signal flat, not every such curve was filed as active; the % refers to the signal ratio; also: potency is read from the fitted curve at half-maximal effect). The procedure, abridged: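 Beta-lactamase reporter read-out (460 and 530 nm emission ratio, 405 nm excitation, 2 hrs substrate loading RT) after 5 hr stimulation with 10 pM TNF alpha in compound-treated NFkB-bla ME-180 cells in low-serum medium.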
A short description of test [5]: qHTS Assay for Identification of Small Molecule Agonists for Hypoxia Response Element Signaling Pathway (AID 914; active = well fitted activation curve with a large enough effect in the signal ratio, with a control signal flat, not every such curve was filed as active; the % refers to the signal ratio). The settings on record: ME-180 HRE-bla reporter, beta-lactamase ratio, CoCl2, 17 h; stronger effect = higher value. The procedure, abridged: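 ME-180 cells carrying an HRE-driven beta-lactamase reporter were treated with compounds in a titration series plus an EC50 level of CoCl2 for 17 h at 37 degrees Celsius; CCF4 readout as the 460nm/530nm ratio gave AC50 values.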

Test [6] is described as follows: Confirmation and Secondary Assay for Modulators of Hemoglobin Beta Chain Splicing at IVS2 654 locus (AID 910).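 Also: HeLa cells stably carrying EGFP split by mutant beta-globin IVS2-654 intron; per-well total GFP intensity by laser scanning cytometry after 2-day treatment.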 The procedure, abridged:
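Readout: per-well total peak green fluorescence (488 nm ex, 500–520 nm em) from objects 5–250 µm, reflecting correct splicing of an EGFP-654 reporter. Compounds were applied for 2 days at 37 °C to overnight-plated HeLa EGFP-654 cells; controls were DMSO and 500 nM IVS2-654 PNA.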

The nature of test [7]: qHTS Assay for Identification of Small Molecule Agonists for Thrombopoietin (TPO) Signaling Pathway (AID 917). The procedure, abridged: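 Stimulation at the TPO EC50 (26 pM final) was used to detect activators. Ba/F3 mouse cells bearing human TPO receptor and a luciferase reporter under the Glycoprotein IIb promoter were exposed to compounds for 24 hrs at 37 C.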
In test [8] the target is Cytochrome P450 3A4 (Homo sapiens) (UniProt P08684). The test is described as follows: qHTS Assay for Inhibitors and Substrates of Cytochrome P450 3A4 (AID 884). Also: series mostly up to about 57 µM; nearly all actives have a fitted effect of over 50% in size. The procedure, abridged: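 Luminescent readout of luciferin produced by CYP3A4 (20 nM) dealkylation of Luciferin-PPXE, 25 uM (its KM). NADPH-driven reaction ran 60 min at RT after 10 min compound preincubation; data scaled to 57 uM ketoconazole as 100% inhibition.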

Test [9] deals with Cytochrome P450 2C9 (Homo sapiens) (UniProt P11712). Briefly: qHTS Assay for Inhibitors and Substrates of Cytochrome P450 2C9 (AID 883). Also: nearly all actives have a fitted effect of over 60% in size. Also: potency is read from the fitted curve at half-maximal effect. The procedure, abridged:
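Luminescent read-out of deoxyluciferin hydroxylation, normalized to 57uM sulphaphenazole (AC100). Reaction: 10nM enzyme, 100uM Luciferin-H (equal to KM), 25mM KPO4, 10 min compound preincubation, then 60 min with NADPH regeneration, both at 37C.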

Test [10] can be described thus: qHTS Assay for Identification of Small Molecule Antagonists for Thrombopoietin (TPO) Signaling Pathway (AID 918). Also: potency is read from the fitted curve at half-maximal effect; nearly all actives have a fitted effect of over 60% in size. The following applies: TPO-dependent cell signaling reporter, antagonist mode. The procedure, abridged: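 Inhibitors of TPO signaling are sought by stimulating IL-3-starved murine Ba/F3 cells (human TPO receptor, Glycoprotein IIb-driven luciferase) with TPO at its EC50 of 26 pM alongside compound. After 24 hrs at 37 C, reporter luminescence is measured.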

Cytochrome P450 2C19 (Homo sapiens), sequence (P33261 whole entry, looked up): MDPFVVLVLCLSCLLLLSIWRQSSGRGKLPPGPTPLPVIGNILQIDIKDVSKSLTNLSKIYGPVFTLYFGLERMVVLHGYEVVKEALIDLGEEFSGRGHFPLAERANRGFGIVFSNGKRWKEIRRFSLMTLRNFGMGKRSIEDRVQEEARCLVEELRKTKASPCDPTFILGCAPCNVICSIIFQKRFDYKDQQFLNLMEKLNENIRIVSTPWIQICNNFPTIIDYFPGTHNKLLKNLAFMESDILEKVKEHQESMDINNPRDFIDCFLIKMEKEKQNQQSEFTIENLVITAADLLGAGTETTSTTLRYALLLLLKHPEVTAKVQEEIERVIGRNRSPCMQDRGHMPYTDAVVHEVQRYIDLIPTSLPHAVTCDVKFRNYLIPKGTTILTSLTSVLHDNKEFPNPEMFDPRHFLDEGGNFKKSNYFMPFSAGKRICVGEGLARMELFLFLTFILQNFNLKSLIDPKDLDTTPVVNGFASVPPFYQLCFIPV
Cytochrome P450 2C9 (Homo sapiens), sequence (P11712 whole entry, looked up): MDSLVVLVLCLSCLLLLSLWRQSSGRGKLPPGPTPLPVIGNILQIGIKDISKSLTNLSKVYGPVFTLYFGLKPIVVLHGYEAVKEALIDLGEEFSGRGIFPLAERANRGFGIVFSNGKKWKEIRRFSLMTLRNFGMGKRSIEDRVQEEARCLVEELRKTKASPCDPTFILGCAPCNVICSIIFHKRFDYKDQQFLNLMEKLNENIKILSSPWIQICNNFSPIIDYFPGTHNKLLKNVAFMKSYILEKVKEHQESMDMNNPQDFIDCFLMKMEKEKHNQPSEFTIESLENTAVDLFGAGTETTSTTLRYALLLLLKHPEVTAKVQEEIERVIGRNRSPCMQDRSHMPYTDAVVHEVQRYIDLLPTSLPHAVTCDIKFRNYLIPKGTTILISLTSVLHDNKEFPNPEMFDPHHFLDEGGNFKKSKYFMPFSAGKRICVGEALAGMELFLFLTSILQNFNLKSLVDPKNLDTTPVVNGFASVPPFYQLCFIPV
Cytochrome P450 3A4 (Homo sapiens), sequence (P08684 whole entry, looked up): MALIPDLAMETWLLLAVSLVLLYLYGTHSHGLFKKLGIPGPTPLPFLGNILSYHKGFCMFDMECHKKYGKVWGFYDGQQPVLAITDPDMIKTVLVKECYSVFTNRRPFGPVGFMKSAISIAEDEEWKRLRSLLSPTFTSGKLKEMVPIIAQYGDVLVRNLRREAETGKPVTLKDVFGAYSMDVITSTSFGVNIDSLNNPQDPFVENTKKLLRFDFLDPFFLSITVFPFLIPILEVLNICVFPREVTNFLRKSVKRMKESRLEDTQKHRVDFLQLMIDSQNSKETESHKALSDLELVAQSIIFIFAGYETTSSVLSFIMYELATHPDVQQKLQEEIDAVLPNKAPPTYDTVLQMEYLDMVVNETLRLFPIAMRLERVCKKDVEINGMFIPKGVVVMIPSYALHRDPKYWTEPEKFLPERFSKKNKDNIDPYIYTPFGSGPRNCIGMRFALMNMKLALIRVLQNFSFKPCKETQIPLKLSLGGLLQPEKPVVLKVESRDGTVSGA
Guanine nucleotide-binding protein G(i) subunit alpha-1 (Homo sapiens), sequence (P63096 whole entry, looked up): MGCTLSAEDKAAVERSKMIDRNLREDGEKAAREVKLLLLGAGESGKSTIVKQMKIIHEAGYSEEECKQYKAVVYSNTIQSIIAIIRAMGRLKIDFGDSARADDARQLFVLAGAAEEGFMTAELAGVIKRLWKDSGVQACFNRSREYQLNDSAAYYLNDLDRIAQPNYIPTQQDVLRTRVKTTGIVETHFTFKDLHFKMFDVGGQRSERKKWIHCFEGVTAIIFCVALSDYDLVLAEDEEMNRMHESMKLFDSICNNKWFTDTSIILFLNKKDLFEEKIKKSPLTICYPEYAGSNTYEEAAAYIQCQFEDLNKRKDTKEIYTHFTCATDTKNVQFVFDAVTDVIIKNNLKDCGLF
Cytochrome P450 2D6 (Homo sapiens), sequence (P10635 whole entry, looked up): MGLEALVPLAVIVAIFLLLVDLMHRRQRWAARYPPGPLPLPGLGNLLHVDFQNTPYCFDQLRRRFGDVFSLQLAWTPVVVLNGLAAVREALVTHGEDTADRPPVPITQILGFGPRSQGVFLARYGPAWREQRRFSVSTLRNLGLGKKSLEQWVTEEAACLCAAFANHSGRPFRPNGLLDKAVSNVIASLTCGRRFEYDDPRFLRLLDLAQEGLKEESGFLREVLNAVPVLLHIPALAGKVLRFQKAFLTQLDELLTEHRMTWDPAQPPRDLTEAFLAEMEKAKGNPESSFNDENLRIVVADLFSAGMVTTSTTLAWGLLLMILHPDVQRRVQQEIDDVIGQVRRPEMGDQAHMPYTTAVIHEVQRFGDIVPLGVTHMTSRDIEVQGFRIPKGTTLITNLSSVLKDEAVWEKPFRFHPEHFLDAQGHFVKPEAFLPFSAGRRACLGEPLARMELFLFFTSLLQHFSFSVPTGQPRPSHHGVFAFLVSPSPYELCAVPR

As for `C#CCN(C)CCCOc1ccc(Cl)cc1Cl`, in [1], the Potency result is “inactive”. The Potency in [2] is 2 µM (active) and 398 nM (active); in test [3], 5.01 µM (active) and 2.51 µM (active).
In the case of `CCCCNc1c(C(=O)OCC)c(C)nc2c1cnn2CC`, in [1], the Potency result was “inactive”. The Potency entry in test [2] was “inactive and 199 nM (active)”.
Regarding `CCc1cccc(N(C)C(N)=Nc2cccc3ccccc23)c1`, the Potency entry in [1] and in test [4] was “inactive” throughout. Further, the Potency in test [2] was 0.199 µM (active). Moreover, the activation in test [5] is -13% (inactive).
Take `CCN(CC)CC(=O)Nc1c(C)cccc1C`: the Potency entry in test [1] and in test [4] was “inactive” throughout. Further, the result in test [6] and in [7] was inactive.
As to `CCN(CC)CCOCCOC(=O)C1(c2ccccc2)CCCC1`, in test [1], the Potency result was “inactive”. In [6], the molecule was called inactive.
Regarding `CN(C)C(=O)Oc1cccc([N+](C)(C)C)c1`, the Potency result in [1] and in test [4] was “inactive” in each case. Moreover, the result in test [8], in test [6] and in test [7] was inactive.
For `CN1CCN(C2=Nc3ccccc3Oc3ccc(Cl)cc32)CC1`, the Potency result in [1] and in [4] was “inactive” in each case. The outcome in test [6] and in test [7] was inactive.
On to `CC(C)[N+](C)(CCOC(=O)C1c2ccccc2Oc2ccccc21)C(C)C`, for which the Potency entry in [1] is “inactive”. Besides, the Potency in test [2] is 1.26 µM (active). In addition, in [6], the molecule was classed as inactive.
Take `N[C@@H](COP(=O)(O)O)C(=O)O`: the Potency result in test [1], in test [4] and in [3] was “inactive” each time. For the same molecule, in test [7], the molecule was called inactive.
In the case of `CN(C)C(=O)Oc1ccc[n+](C)c1`, in [1], the Potency result is “inactive”. For the same molecule, the outcome in test [8] and in [6] was inactive.
On to `CC(C)NNC(=O)c1ccncc1`, for which the Potency entry in [1] is “inactive”. The molecule was classed as inactive in test [8] and in test [6].
For `Cc1nc2ccccn2c(=O)c1CCN1CCC(C(=O)c2ccc(F)cc2)CC1`, the Potency result in test [1], in [9], in [4] and in test [3] was “inactive” in each case. Besides, in test [6], the call was inactive.
Turning to `O=C(O)CCCCCCCC(=O)O`, the Potency result in [1] was “inactive”. For the same molecule, the result in test [8] and in test [6] was inactive.
For the molecule `Cc1nc2c([nH]1)c(=O)n(C)c(=O)n2Cc1ccco1`, the Potency result in [1] and in test [3] was “inactive” in each case. For the same molecule, the Potency in test [4] was 63.1 nM (active).
Turning to `CCCOc1ccccc1-c1nc2n[nH]nc2c(=O)[nH]1`, the Potency result in test [1] and in [4] was “inactive” in each case. Further, the call in [8], in test [6] and in test [7] was inactive.
`COc1ccc2c(c1OC)C(=O)O[C@@H]2[C@H]1c2c(cc3c(c2OC)OCO3)CCN1C`: the Potency in [9] is 126 nM (active); in test [3] it was 158 nM (active).
Take `COC(=O)C1=C(C)NC(C)=C(C(=O)OCCN(C)Cc2ccccc2)C1c1cccc([N+](=O)[O-])c1` (stereo not given): in test [6], the call was inactive.
The same measure, in the same setting: as for `c1ccc2c(c1)CCCC2C1=NCCN1` (stereo not given), the entry is “inactive”; as for `COCCc1ccc(OCC(O)CNC(C)C)cc1` (stereo not given), “inactive”.
For the molecule `C=CCc1ccccc1OCC(O)CNC(C)C` (stereo not given), the call in [8] and in test [6] was inactive.
Consider `CC(C)COCC(CN(Cc1ccccc1)c1ccccc1)N1CCCC1` (stereo not given), for which the outcome in [6] was inactive.
With `COc1cc(C(=O)OCCCN2CCCN(CCCOC(=O)c3cc(OC)c(OC)c(OC)c3)CC2)cc(OC)c1OC`, the Potency result in [1] was “inactive”. For the same molecule, in test [10], the Potency was 10000 nM (active).
For `CN(C)CCCN1c2ccccc2Sc2ccccc21`, the Potency entry in [1] is “inactive”. Besides, in [6], the outcome was inactive.
With `CCCCCCCC/C=C\CCCCCCCC(=O)NCc1ccc(O)c(OC)c1`, the Potency in test [2] is 3.16 µM (active).
Consider `CN/C(=C\[N+](=O)[O-])NCCSCc1ccc(CN(C)C)o1`, for which the Potency entry in [1] was “inactive”. The molecule was classed as inactive in test [6] and in [7].
`Fc1ccc(C(c2ccc(F)cc2)N2CCN(C/C=C/c3ccccc3)CC2)cc1`: the outcome in test [8] and in [6] was inactive.
Regarding `CC(N=C(NC#N)Nc1ccncc1)C(C)(C)C` (stereo not given), in test [6], the call was inactive.
`C[C@]12CCC(=O)C=C1CC[C@@H]1[C@@H]2CC[C@@]2(C)[C@H]1CC[C@]2(O)C(=O)CO`: in test [1], the Potency entry is “inactive”. Moreover, the outcome in [7] was inactive.
Turning to `CCCCNc1ccc(C(=O)OCCN(C)C)cc1`, the Potency entry in test [1] was “inactive”. Further, the outcome in [6] and in test [7] was inactive.
As for `CCN(CC)CCNC(=O)c1ccc(NC(C)=O)cc1`, in [1], the Potency entry is “inactive”. Also, in test [6], the molecule was classed as inactive.
Take `CC(C)(C)NCC(O)c1cc(O)cc(O)c1` (stereo not given): the call in [6] was inactive.
Turning to `C[N+](C)(C)CCCCCCCCCC[N+](C)(C)C`, in test [1], the Potency entry was “inactive”. Further, in test [7], the result was inactive.
For the molecule `OC(CCN1CCCCC1)(c1ccccc1)C1CCCCC1` (stereo not given), the outcome in test [6] was inactive.
As to `COCC(=O)O[C@]1(CCN(C)CCCc2nc3ccccc3[nH]2)CCc2cc(F)ccc2[C@@H]1C(C)C`, the Potency entry in test [1] was “inactive”. For the same molecule, the Potency in [10] was 12600 nM (active).
On to `CC(C)NCC(O)c1cc(O)cc(O)c1` (stereo not given), for which the result in test [8] and in [6] was inactive.
Turning to `CNCCCN1c2ccccc2CCc2ccccc21`, the Potency result in test [1] was “inactive”. Moreover, the call in test [6] was inactive. In addition, the Potency in test [10] is 12600 nM (active).
`CN(C)CCN(Cc1cccs1)c1ccccn1`: in test [9], the Potency entry is “inactive”. For the same molecule, the result in test [8], in [6] and in test [7] was inactive.
With `O=C(O)CN(CCN(CC(=O)O)CC(=O)O)CCN(CC(=O)O)CC(=O)O`, in [1], the Potency result was “inactive”. In addition, in test [7], the molecule was classed as inactive.
Consider `COCCCC/C(=N\OCCN)c1ccc(C(F)(F)F)cc1`, for which the activation in test [5] was 24.7% (inactive).
`CC(=O)OC(C)C[N+](C)(C)C` (stereo not given): the call in [8] and in test [6] was inactive.
As for `CCCNC(C)C(=O)Nc1ccccc1C` (stereo not given), the molecule was classed as inactive in [8] and in test [6].
Consider `CCCCCN(CCCCC)C(=O)C(CCC(=O)O)NC(=O)c1ccc(Cl)c(Cl)c1` (stereo not given), for which the result in [8] and in test [6] was inactive.
`CC(C)(Oc1ccc(CCNC(=O)c2ccc(Cl)cc2)cc1)C(=O)O`: the outcome in test [8] and in [6] was inactive.
Consider `C[N+](C)(C)CCOC(=O)CCC(=O)OCC[N+](C)(C)C`, for which the Potency result in test [1] is “inactive”. Further, in [7], the molecule was classed as inactive.
Consider `CC(=O)OCC1=C(C(=O)O)N2C(=O)[C@@H](NC(=O)Cc3cccs3)[C@H]2SC1`, for which the activation in test [5] was -3.15% (inactive).
In the case of `CCCN(CCC)C(=O)C(CCC(=O)O)NC(=O)c1ccccc1` (stereo not given), the molecule was classed as inactive in test [8] and in [6].
As to `O=C(O)CP(=O)(O)O`, in [1], the Potency result is “inactive”. The activation in test [5] is 5.52% (inactive) and -2.23% (inactive). In [7], the outcome was inactive.
As to `Cc1ccc(S(=O)(=O)NC(=O)NN2CCCCCC2)cc1`, in [1], the Potency entry is “inactive”. Also, the molecule was called inactive in test [6].
With `CCn1nc(C(=O)O)c(=O)c2cc3c(cc21)OCO3`, in [1], the Potency entry is “inactive”. Also, in [6], the outcome was inactive.
Turning to `Cc1ccc(/C(=C\CN2CCCC2)c2ccccn2)cc1`, the result in test [6] was inactive.
On to `Nc1c2c(nc3ccccc13)CCCC2O` (stereo not given), for which the call in test [8] and in test [6] was inactive.

Source of the values: PubChem BioAssay (NCATS).
